# Test results as given in PubChem BioAssay.
# Calls of active or inactive are those of the source.
# Columns and labels:
# [1] = system: Plasmodium falciparum Sir2 (PF13_0152, Sir2A); assay: pfSir2 binders on small-molecule microarrays, primary screen, biochemical, small-molecule microarray, 635 nm fluorescence (AID 1098); conditions: small-molecule microarray binding, fluorescence 635 nm; higher = more signal;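 further: score merges spot fluorescence intensity with its signal-to-noise ratio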
# [2] = small-molecule microarray binders of probe aDKK1, primary screen, biochemical, biotinylated probe, 635/667 nm fluorescence (AID 1099); conditions: higher = more signal;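 further: score merges 667nm spot fluorescence with signal to noise across triplicate slides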
# [3] = small-molecule microarray binders of probe aCHRDL2, primary screen, biochemical, biotinylated probe, 635/667 nm fluorescence (AID 1100); conditions: higher = more signal
# [4] = splicing luciferase reporter signal modulators, primary screen, spliceosome inhibition project, cell-based, HEK293, splice +/- reporter (AID 1101); conditions: luminescence, 24 h, higher = more signal, called active from +8 up or from −8 down;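 further: HEK293 cells carrying a splicing-competent luciferase reporter gene; test concentration not given here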
# [5] = biological target: Fibroblast growth factor 10 (Homo sapiens) (UniProt O15520); assay: FGF10 binders on small-molecule microarrays, primary screen, biochemical, small-molecule microarray, 635 nm fluorescence (AID 1102); conditions: FGF10 binding, fluorescence 635 nm, higher = more signal
# [6] = system: glycogen synthase kinase-3 (GSK3A per assay name; protocol says GSK3B); assay: GSK3 binders on small-molecule microarrays, primary screen, biochemical, small-molecule microarray, 635 nm fluorescence, GSK3A (AID 1103); conditions: small-molecule microarray binding, fluorescence 635 nm; higher = more signal; further: the record names both GSK3A and GSK3B
# [7] = biological target: Epidermal growth factor receptor (Homo sapiens) (UniProt P00533); assay: EGFR binders on small-molecule microarrays, primary screen, biochemical, small-molecule microarray, 635 nm fluorescence (AID 1104); conditions: EGFR binding, higher = more signal;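 further: score merges 667 nm emission intensity with spot signal to noise over triplicate slides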
# [8] = biological target: Follistatin-related protein 3 (Homo sapiens) (UniProt O95633); assay: FSTL3 binders on small-molecule microarrays, primary screen, biochemical, small-molecule microarray, 635 nm fluorescence (AID 1105); conditions: FSTL3 binding, higher = more signal;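 further: score merges emission near 667 nm and signal to noise per printed spot across three slides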
# [9] = biological target: Dickkopf-related protein 1 (Homo sapiens) (UniProt O94907); assay: DKK1 binders on small-molecule microarrays, primary screen, biochemical, small-molecule microarray, 635 nm fluorescence scan (AID 1106); conditions: DKK1 binding, higher = more signal;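 further: score merges emission near 667 nm with signal to noise over three replicate slides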
# [10] = system: Inhibin beta A chain (activin A); assay: INHBA (activin A) binders on microarrays, primary screen, biochemical, small-molecule microarray, 635 nm fluorescence scan (AID 1107); conditions: small-molecule microarray binding, higher = more signal;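 further: mouse activin A protein probed at 4.33 µg/mL on printed slides; score merges bound-protein fluorescence near 667 nm with spot signal-to-noise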
# [11] = system: Human papillomavirus type 1a protein E7 (residues 44-93); assay: HPV1a E7 fragment binders on microarrays, primary screen, biochemical, small-molecule microarray, residues 44-93, 635 nm fluorescence (AID 1108); conditions: small-molecule microarray binding, fluorescence 635 nm; higher = more signal;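 further: E7 fragment applied at 1 µg/mL in TBST for 1 h at 4 C; score combines spot fluorescence with its signal to noise ratio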
# [12] = modulators of HCV replicon luciferase signal, primary screen, HCV replication inhibitor project, Huh7 cells, luciferase reporter (AID 1109); conditions: 48 h, higher = more signal;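 further: huh7 hepatoma cells harbouring a luciferase neomycin HCV replicon reporter; luciferase luminescence as measure of HCV replicon replication; test concentration not given here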
# [13] = biological target: Left-right determination factor 2 (Homo sapiens) (UniProt O00292); assay: LEFTY2 binders on small-molecule microarrays, primary screen, biochemical, small-molecule microarray, 635 nm fluorescence scan (AID 1110); conditions: LEFTY2 binding, higher = more signal
# [14] = biological target: Calmodulin-1 (Homo sapiens) (UniProt P0DP23); assay: CALM1 binders on microarrays, EGTA buffer, profiling panel, biochemical, small-molecule microarray, Cy5-labelled CALM1 (AID 1111); conditions: Cy5-CALM1 binding fluorescence, higher = more signal;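 further: labelled calmodulin applied in Tris saline Tween buffer holding calcium plus EGTA and DTT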
# [15] = biological target: Calmodulin-1 (Homo sapiens) (UniProt P0DP23); assay: calcium-bound CALM1 binders on microarrays, profiling panel, artefact control for SMM control-protein annotation, biochemical, small-molecule microarray, Cy5-labelled CALM1, plus calcium (AID 1112); conditions: Cy5-CALM1 binding fluorescence, higher = more signal;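 further: score merges spot fluorescence with signal to noise from triplicate slides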
# [16] = small-molecule microarray binders of probe aWnt5a, primary screen, biochemical, biotinylated probe, 635/667 nm fluorescence (AID 1113); conditions: higher = more signal;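 further: score merges 667 nm fluorescence intensity with signal-to-noise per printed feature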
# [17] = small-molecule microarray binders of probe aShh, primary screen, biochemical, biotinylated probe, 635/667 nm fluorescence (AID 1114); conditions: higher = more signal;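 further: probe is biotin-labelled aShh protein from a stem cell growth factor screen; measures binding of labelled protein to compounds printed on the slide; score merges feature fluorescence at 667 nm with signal-to-noise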
# [18] = small-molecule microarray binders of probe aNog, primary screen, biochemical, biotinylated probe, 635/667 nm fluorescence (AID 1115); conditions: higher = more signal;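 further: probe is biotinylated aNog protein used at 0.15 µg/mL for 1 h at 4 C; z-score combines 667 nm fluorescence of each spot with its signal to noise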
# [19] = biological target: Torsin-1A-interacting protein 1 (Homo sapiens) (UniProt Q5JTV8); assay: LAP1 binders from COS7 cell lysate, primary screen, small-molecule microarray, 635/667 nm fluorescence (AID 1116); conditions: COS7-hLAP1 lysate binding, 635 nm fluorescence, higher = more signal
# [20] = biological target: Alpha-bungarotoxin (Bungarus multicinctus) (UniProt P60615); assay: alpha-bungarotoxin binders on microarray, profiling panel, artefact control for SMM control protein annotation, biochemical, small-molecule microarray, Alexa647 label, 635/667 nm fluorescence (AID 1117); conditions: alpha-BTX-A647 binding fluorescence, higher = more signal
# Chain of Alpha-bungarotoxin (Bungarus multicinctus) (P60615 whole entry, looked up): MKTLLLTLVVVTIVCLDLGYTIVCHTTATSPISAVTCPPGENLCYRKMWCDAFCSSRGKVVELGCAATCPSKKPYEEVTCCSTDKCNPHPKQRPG
# Chain of Dickkopf-related protein 1 (Homo sapiens) (O94907 whole entry, looked up): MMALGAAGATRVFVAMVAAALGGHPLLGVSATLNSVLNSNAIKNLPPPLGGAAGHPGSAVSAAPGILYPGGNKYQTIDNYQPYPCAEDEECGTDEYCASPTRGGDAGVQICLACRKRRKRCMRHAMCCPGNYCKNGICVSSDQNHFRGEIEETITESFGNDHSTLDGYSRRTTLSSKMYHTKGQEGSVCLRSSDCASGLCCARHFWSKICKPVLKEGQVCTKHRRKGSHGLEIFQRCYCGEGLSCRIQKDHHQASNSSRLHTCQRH
# Chain of Left-right determination factor 2 (Homo sapiens) (O00292 whole entry, looked up): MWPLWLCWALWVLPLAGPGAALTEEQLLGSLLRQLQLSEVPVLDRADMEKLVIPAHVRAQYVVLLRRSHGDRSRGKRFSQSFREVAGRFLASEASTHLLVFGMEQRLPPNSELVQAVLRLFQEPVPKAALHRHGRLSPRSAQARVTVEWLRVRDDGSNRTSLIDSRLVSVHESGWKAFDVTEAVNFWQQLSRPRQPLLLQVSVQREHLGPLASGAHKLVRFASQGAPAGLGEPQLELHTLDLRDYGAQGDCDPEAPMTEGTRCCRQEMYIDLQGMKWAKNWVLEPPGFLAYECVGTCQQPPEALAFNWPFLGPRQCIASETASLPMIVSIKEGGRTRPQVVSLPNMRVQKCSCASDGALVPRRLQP
# Chain of Epidermal growth factor receptor (Homo sapiens) (P00533 whole entry, looked up): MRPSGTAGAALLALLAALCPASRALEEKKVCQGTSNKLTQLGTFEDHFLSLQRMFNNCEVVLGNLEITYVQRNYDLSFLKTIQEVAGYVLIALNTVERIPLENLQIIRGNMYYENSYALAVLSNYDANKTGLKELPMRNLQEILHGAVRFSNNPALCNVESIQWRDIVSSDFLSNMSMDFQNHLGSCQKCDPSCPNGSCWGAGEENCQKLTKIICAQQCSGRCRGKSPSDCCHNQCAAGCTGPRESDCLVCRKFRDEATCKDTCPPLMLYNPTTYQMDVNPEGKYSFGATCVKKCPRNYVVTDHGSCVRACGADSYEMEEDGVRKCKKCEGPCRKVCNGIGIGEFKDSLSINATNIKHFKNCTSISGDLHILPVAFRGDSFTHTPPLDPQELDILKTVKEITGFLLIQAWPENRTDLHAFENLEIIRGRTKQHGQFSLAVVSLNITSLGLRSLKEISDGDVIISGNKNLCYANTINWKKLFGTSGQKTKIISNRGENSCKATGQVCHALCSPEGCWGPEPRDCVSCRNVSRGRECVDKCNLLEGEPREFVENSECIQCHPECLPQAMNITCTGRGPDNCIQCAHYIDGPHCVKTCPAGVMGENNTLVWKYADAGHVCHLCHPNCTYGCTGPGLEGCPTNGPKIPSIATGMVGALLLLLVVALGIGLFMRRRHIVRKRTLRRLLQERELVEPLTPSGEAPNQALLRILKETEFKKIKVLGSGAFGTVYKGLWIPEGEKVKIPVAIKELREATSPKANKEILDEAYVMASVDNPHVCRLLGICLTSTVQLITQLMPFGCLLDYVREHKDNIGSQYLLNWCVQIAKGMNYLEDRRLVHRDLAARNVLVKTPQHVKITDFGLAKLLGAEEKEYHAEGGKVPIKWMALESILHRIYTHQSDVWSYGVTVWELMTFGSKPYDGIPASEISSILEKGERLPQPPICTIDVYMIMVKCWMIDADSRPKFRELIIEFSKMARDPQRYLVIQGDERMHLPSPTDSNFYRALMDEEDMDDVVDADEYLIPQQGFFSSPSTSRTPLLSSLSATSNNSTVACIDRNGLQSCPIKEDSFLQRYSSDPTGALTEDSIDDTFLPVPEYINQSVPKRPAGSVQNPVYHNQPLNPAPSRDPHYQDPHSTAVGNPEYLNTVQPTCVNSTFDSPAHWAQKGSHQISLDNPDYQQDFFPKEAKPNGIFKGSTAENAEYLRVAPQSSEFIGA
# Chain of Torsin-1A-interacting protein 1 (Homo sapiens) (Q5JTV8 whole entry, looked up): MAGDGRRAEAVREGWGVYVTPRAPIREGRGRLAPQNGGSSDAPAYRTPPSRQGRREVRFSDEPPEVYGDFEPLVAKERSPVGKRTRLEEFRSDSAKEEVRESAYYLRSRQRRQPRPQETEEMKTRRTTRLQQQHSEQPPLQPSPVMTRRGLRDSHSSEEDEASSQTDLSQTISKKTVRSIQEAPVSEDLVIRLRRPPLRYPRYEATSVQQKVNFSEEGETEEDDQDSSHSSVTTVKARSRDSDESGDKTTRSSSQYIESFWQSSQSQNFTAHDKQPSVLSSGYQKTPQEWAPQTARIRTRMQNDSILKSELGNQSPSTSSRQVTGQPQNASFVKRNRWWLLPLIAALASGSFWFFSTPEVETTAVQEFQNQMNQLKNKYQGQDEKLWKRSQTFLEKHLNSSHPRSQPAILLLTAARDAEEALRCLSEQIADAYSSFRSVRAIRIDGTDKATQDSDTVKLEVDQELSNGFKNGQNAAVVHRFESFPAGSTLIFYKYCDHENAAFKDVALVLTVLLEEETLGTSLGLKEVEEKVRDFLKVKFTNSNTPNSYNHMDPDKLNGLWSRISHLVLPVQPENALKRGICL
# Chain of Fibroblast growth factor 10 (Homo sapiens) (O15520 whole entry, looked up): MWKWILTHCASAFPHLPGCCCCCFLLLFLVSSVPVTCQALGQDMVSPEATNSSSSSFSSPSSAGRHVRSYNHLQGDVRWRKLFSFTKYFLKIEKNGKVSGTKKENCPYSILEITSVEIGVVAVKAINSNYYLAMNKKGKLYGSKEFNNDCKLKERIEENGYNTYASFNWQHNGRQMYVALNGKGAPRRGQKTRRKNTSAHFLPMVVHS
# Chain of Follistatin-related protein 3 (Homo sapiens) (O95633 whole entry, looked up): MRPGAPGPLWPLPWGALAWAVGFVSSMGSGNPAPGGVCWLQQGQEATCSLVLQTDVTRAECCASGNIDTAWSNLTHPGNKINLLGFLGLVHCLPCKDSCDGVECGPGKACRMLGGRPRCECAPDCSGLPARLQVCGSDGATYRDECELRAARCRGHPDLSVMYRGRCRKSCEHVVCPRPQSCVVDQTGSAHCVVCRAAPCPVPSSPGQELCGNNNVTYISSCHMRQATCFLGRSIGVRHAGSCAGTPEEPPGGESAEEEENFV
Structure (SMILES),composite z-score [1],composite z-score [2],composite z-score [3],z-score [4],composite z-score [5],composite z-score [6],composite z-score [7],composite z-score [8],composite z-score [9],composite z-score [10],composite z-score [11],z-score [12],composite z-score [13],composite z-score [14],composite z-score [15],composite z-score [16],composite z-score [17],composite z-score [18],composite z-score [19],composite z-score [20]
O=C1O[C@H](c2ccccc2)[C@H](c2ccccc2)N2[C@H]1[C@@H](C(=O)N1CCN(c3ncccn3)CC1)[C@]1(C(=O)Nc3ccc(C#CCCO)cc31)[C@H]2c1ccccc1OCCO,1.24,0.0649,0.447,0.105 (inactive),1.15,1.11,0.282,0.501,0.525,-0.14,1.02,-1.49,0.708,1.46,0.12,-0.091,0.126,0.576,0.453,1.77
C=C(CCCC)/C(=C/C[C@H](OC(=O)c1ccncc1)c1ccc(CO)o1)c1cc(C(=O)OC)ccc1OC,1.21,0.0946,-0.125,0.84 (inactive),0.565,1.26,0.356,0.928,0.575,0.554,-0.0541,-1.93,0.982,0.786,-0.324,-0.196,0.256,0.95,0.539,1.28
CC(C)NC(=O)[C@@]1(Cc2ccccc2I)c2ccccc2C(=O)N(Cc2ccccc2C(F)(F)F)[C@H]1c1ccc(CO)cc1,1.75,0.474,0.594,0.4 (inactive),0.157,0.182,-0.251,0.0273,-0.467,0.299,-0.358,-1.47,-0.0083,0.503,0.377,-0.096,-0.012,0.647,0.506,0.565
COc1ccc([Si](C)(C)[C@@H]2[C@@H](CCO)O[C@]3(C(=O)N(Cc4ccccc4)c4ccc(N5C(=O)COc6ccccc65)cc43)[C@H]2C)cc1,0.845,-0.0934,0.0637,-1.21 (inactive),0.0677,0.0368,-0.0505,0.0717,0.163,0.254,1.23,-4.11,0.0529,0.953,0.838,-0.129,-0.0626,-0.194,0.462,0.31
C[N+](C)(C)CCCC[C@@H]1NC(=O)[C@H]2C[C@@H](C(=O)NCCCCCCN)[C@@H](c3cccc(OCCO)c3)N2C1=O,1.56,1.82,0.984,-0.481 (inactive),1.17,1.33,0.717,1.28,1.27,1.63,1.4,0.347,1.39,1.11,1.13,0.469,0.705,2.31,1.21,0.995
CC(C)N1CC=CC23O[C@@H]4C=CCOC(=O)[C@@H]4[C@H]2C(=O)N(CCCCCCO)[C@@H]3C1=O (stereo not given in full),1.99,-0.284,0.143,-0.594 (inactive),0.636,-0.826,-0.997,-0.483,-0.959,0.741,-0.433,-0.761,-0.651,-0.815,-0.289,-0.18,-0.116,-0.223,2.03,-0.92
O=C1O[C@@H](c2ccccc2)[C@@H](c2ccccc2)N2[C@@H](c3ccc(O)cc3)[C@]3(C(=O)Nc4ccc(C#CC5=CCCCC5)cc43)[C@@H](C(=O)Nc3nc4ccccc4s3)[C@H]12,1.61,0.307,-0.0516,-0.0881 (inactive),1.36,1.29,0.381,1.31,1.06,1.07,1.4,-0.99,1.25,1.48,-0.18,0.428,0.368,2.02,0.825,1.87
COc1ccc([Si](C)(C)[C@H]2[C@H](CC(=O)N3CCC[C@H]3CO)O[C@@]3(C(=O)N(Cc4ccc(N5C(=O)c6cccc7cccc5c67)cc4)c4ccccc43)[C@@H]2C)cc1,1.4,0.184,0.0075,-1.17 (inactive),0.651,1.2,0.6,1.35,0.736,0.4,1.14,-1.96,0.758,0.325,-0.544,-0.0944,0.151,0.473,0.585,2.05
C=C[C@@H](O)[C@H]1CC(c2ccccc2)=NO1,1.46,-0.187,0.0537,0.147 (inactive),0.0244,-0.408,0.449,0.046,0.271,0.614,-0.893,0.479,0.277,-0.358,-0.711,-0.208,0.167,-0.0524,0.0222,-0.0532
COc1ccc(CCNC(=O)[C@@H]2c3ccccc3C(=O)N(Cc3ccccc3C(F)(F)F)[C@H]2c2ccc(CO)cc2)cc1,1.46,-0.0126,0.946,0.609 (inactive),0.176,0.013,-1.01,-0.348,-0.814,0.288,1.47,-1.2,-1.27,-0.22,-0.181,-0.0735,-0.154,-0.559,0.381,-0.278
